This is an account of results in PubChem BioAssay (NCI).

The structures appear in SMILES notation. The panel holds about 83,000 compounds, 20% with a hit somewhere; the sample as a whole holds those more often.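 Step 1: grow cells in 96-well plates. Step 2: add test compound at a single concentration. Step 3: incubate 48 h. Step 4: record percent growth.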 Values without a mark were called inactive. Active and inactive are the calls of the source. The calls were made as follows: active = growth percent below 10; inactive = the rest.

Test systems include DU-145 prostate; K-562 leukemia; MALME-3M melanoma; RXF 393 renal; SF-268 CNS; SF-295 CNS; SF-539 CNS; UACC-257 melanoma; M14 melanoma; MDA-MB-231 breast.
Assay in all cases: NCI-60 one-dose screen, 48 h (100 = growth as untreated, 0 = no growth, -100 = all killed)
What all share (conditions): 10 µM unless noted

With `NC(=O)NCCO`, the growth was 110% in the experiment with DU-145 prostate; 99.2% in the experiment with K-562 leukemia; 97.4% with MALME-3M melanoma; 102% with RXF 393 renal; 101% in the experiment on SF-268 CNS; 95.6% in the experiment on SF-295 CNS. Further, the growth with SF-539 CNS was 103%; in the experiment with UACC-257 melanoma, 97.8%; in the experiment with M14 melanoma, 107%.
On to `Nc1cc2c(cc1Cl)C(=O)c1ccccc1C2=O`, for which the growth in the experiment on DU-145 prostate is 67.7%; with K-562 leukemia, 72.4%; in the experiment on MALME-3M melanoma it was 64.7%; in the experiment on RXF 393 renal, 72.2%; with SF-268 CNS it was 44.5%; in the experiment with SF-295 CNS, 35.4%. The growth was -82% (active) in the experiment on SF-539 CNS, 89.8% in the experiment on UACC-257 melanoma and 85.3% in the experiment on M14 melanoma.
With `Cn1c(=O)[nH]c2ccccc2c1=O`, the growth with DU-145 prostate is 104%; in the experiment with K-562 leukemia it was 103%; with MALME-3M melanoma, 100%; in the experiment on RXF 393 renal, 102%; in the experiment on SF-268 CNS it was 107%; in the experiment on SF-295 CNS, 94.4%. Besides, the growth with SF-539 CNS is 98.8%; in the experiment on UACC-257 melanoma, 102%; in the experiment with M14 melanoma it was 107%.
On to `CC(CC(CCC(=O)O)(c1ccccc1)c1ccccc1)N(C)C` (stereo not given), for which the growth was 115% in the experiment on DU-145 prostate; 103% in the experiment with K-562 leukemia; 109% in the experiment with MALME-3M melanoma; 105% in the experiment on RXF 393 renal; 102% with SF-268 CNS; 93% in the experiment with SF-295 CNS. For the same molecule, the growth in the experiment with SF-539 CNS is 95.1%; in the experiment on UACC-257 melanoma, 88.9%; with M14 melanoma, 95%.
Turning to `COc1ccc(Br)c(C=O)c1`, the growth was 88.1% with DU-145 prostate; 11.6% in the experiment on K-562 leukemia; 66.2% in the experiment on MALME-3M melanoma; 80.1% in the experiment with RXF 393 renal; 60.8% with SF-268 CNS; 65.7% in the experiment with SF-295 CNS. Further, the growth in the experiment on SF-539 CNS is 30.5%; with UACC-257 melanoma, 79.7%; in the experiment with M14 melanoma, 46.1%.
Take `Cc1[nH]nc(C(N)=O)c1[N+](=O)[O-]`: the growth with DU-145 prostate is 103%; in the experiment on K-562 leukemia it was 126%; in the experiment with MALME-3M melanoma, 94%; in the experiment on RXF 393 renal, 86.9%; with SF-268 CNS, 99.4%; with SF-295 CNS it was 99%. Also, the growth in the experiment on SF-539 CNS was 93.3%; with UACC-257 melanoma it was 93.7%; in the experiment with M14 melanoma, 90.4%.
With `COC1OC(C(O)C(O)CO)C(O)C(O)C1O` (stereo not given), the growth is 118% in the experiment with DU-145 prostate; 104% in the experiment on K-562 leukemia; 101% in the experiment with MALME-3M melanoma; 98% with RXF 393 renal; 103% with SF-268 CNS; 100% with SF-295 CNS. Also, the growth with SF-539 CNS is 97.5%; in the experiment on UACC-257 melanoma it was 95.6%; in the experiment on M14 melanoma, 97.4%.
`S=CN1CCCCC1`: the growth is 106% with DU-145 prostate; 101% in the experiment with K-562 leukemia; 108% with MDA-MB-231 breast; 102% with RXF 393 renal; 96.7% in the experiment with SF-268 CNS; 96% with SF-295 CNS. The results for the growth in the experiment on SF-539 CNS, in the experiment with UACC-257 melanoma and with M14 melanoma were 97.4%, 91.8% and 106%, respectively.
As for `CSc1nc2[nH]ncc2c(=O)[nH]1`, the growth in the experiment with DU-145 prostate was 104%; with K-562 leukemia, 113%; with MALME-3M melanoma, 101%; with RXF 393 renal, 92.6%; with SF-268 CNS, 95.2%; with SF-295 CNS, 96.2%. In addition, the figures for the growth with SF-539 CNS, in the experiment on UACC-257 melanoma and in the experiment on M14 melanoma were 96%, 109% and 92.1%, respectively.
In the case of `CC(C)(N)CO[C@H]1C[C@H]2CC[C@@]1(C)C2(C)C`, the growth in the experiment with DU-145 prostate was 102%; in the experiment on K-562 leukemia, 123%; in the experiment on MALME-3M melanoma, 97.1%; with RXF 393 renal, 87.6%; in the experiment on SF-268 CNS, 91.5%; with SF-295 CNS, 97.7%. Moreover, the growth in the experiment on SF-539 CNS is 99.4%; in the experiment with UACC-257 melanoma, 97.1%; in the experiment with M14 melanoma, 90%.
For `C=COC(=O)CCOCC(CC)CCCC` (stereo not given), the growth is 96.5% with DU-145 prostate; 92.9% with K-562 leukemia; 106% in the experiment with MDA-MB-231 breast; 108% with RXF 393 renal; 99.5% in the experiment with SF-268 CNS; 102% in the experiment on SF-295 CNS. Further, the growth in the experiment on SF-539 CNS is 105%; with UACC-257 melanoma it was 108%; in the experiment with M14 melanoma, 99.9%.
Regarding `CS(=O)(=O)c1ccc(/C=C\C(=O)O)cc1`, the growth is 104% in the experiment with DU-145 prostate; 122% in the experiment on K-562 leukemia; 110% with MDA-MB-231 breast; 95.7% in the experiment on RXF 393 renal; 94.1% in the experiment with SF-268 CNS; 103% in the experiment on SF-295 CNS. Besides, the figures for the growth with SF-539 CNS and in the experiment with UACC-257 melanoma were 91.8% and 99.7%, respectively.
As to `Nc1nnc2cc(F)ccc2n1`, the growth in the experiment on DU-145 prostate is 102%; with K-562 leukemia, 97.2%; in the experiment with MALME-3M melanoma it was 107%; in the experiment with MDA-MB-231 breast, 102%; with SF-268 CNS it was 99.6%; in the experiment with SF-539 CNS, 107%. Moreover, the growth with UACC-257 melanoma is 110%; with M14 melanoma it was 99.3%.
`CSCC[C@@H]1C(=O)N(C)[C@H](C(C)(C)C)N1C(=O)c1ccccc1`: the growth with DU-145 prostate was 106%; in the experiment on K-562 leukemia it was 114%; in the experiment with MDA-MB-231 breast it was 111%; in the experiment on RXF 393 renal it was 111%; with SF-268 CNS it was 94.8%; in the experiment with SF-295 CNS, 108%. Moreover, the growth with SF-539 CNS is 107%; with UACC-257 melanoma, 100%; in the experiment on M14 melanoma, 105%.
Consider `CCOC(C=O)OCC`, for which the growth with DU-145 prostate was 104%; in the experiment on K-562 leukemia it was 106%; with MALME-3M melanoma, 92.6%; in the experiment with RXF 393 renal it was 121%; in the experiment on SF-268 CNS, 98.3%; in the experiment on SF-295 CNS, 99%. Also, the growth in the experiment with SF-539 CNS was 97.8%; in the experiment with UACC-257 melanoma, 96.6%; in the experiment on M14 melanoma it was 106%.
As for `C=CC1=NC(C)(C)CC(C)O1` (stereo not given), the growth with DU-145 prostate was 113%; with K-562 leukemia it was 107%; in the experiment on MALME-3M melanoma it was 107%; with MDA-MB-231 breast, 110%; in the experiment with SF-268 CNS, 109%; with SF-539 CNS, 97.8%. The growth was 95.4% with UACC-257 melanoma and 112% in the experiment with M14 melanoma.
For the molecule `Cc1[nH]n(-c2ccccc2)c(=O)c1C=NC(=S)C(N)=S`, the growth in the experiment with DU-145 prostate was 106%; with K-562 leukemia it was 101%; in the experiment with MDA-MB-231 breast, 98.9%; in the experiment with RXF 393 renal it was 106%; with SF-268 CNS, 100%; in the experiment with SF-295 CNS it was 98.4%. In addition, the growth in the experiment on SF-539 CNS is 106%; with UACC-257 melanoma, 97.7%; in the experiment with M14 melanoma, 103%.
